Bioassay records from PubChem BioAssay.
Most compounds without a hit are left out; they make up all but 17% or so of the library.
TDP1 cell CPT: growth inhibition of DT40 Tdp1-/-;hTDP1 cells with camptothecin (screen for TDP1 inhibitors); chicken DT40 Tdp1-/-;hTDP1 cells + 20 nM CPT, ATP luminescence, 48 h; Potency, µM (titrated, usually from 46.2 µM), without a hit: at the highest dose activity change, negative = growth inhibition, hits mostly inhibitors; 12% of 420,000 active; AID 686979; also: % is scaled to controls: 0 for no effect and ±100 for the full control effect; nearly all actives have a fitted effect of over 55% in size
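Cell growth measured by CellTiter-Glo luminescence after a minimum 48 h, 37 C compound exposure with 20 nM CPT in Tdp1-knockout DT40 cells stably expressing hTDP1, seeded 400/well; qHTS titration format.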
ATXN2 expr inh: inhibitors of ATXN2 expression; HEK-293 ATXN2-luciferase reporter, luminescence, 24 h; AID 1745845; 0.72% of 360,000 active; Potency, µM (series often up to 57 µM), for the others: at the highest dose activity change, negative = inhibition, hits mostly inhibitors; also: % is scaled to controls: 0 for no effect and ±100 for the full control effect; nearly all actives have a fitted effect of over 55% in size
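qHTS (up to 57 uM final) was run with 24 h compound exposure of reporter cells at 37 °C. Each well was multiplexed: SteadyGlo luminescence measured ATXN2-luciferase expression after a fluorogenic Gly-Phe-AFC viability readout (25 uM final).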
DT40 TDP1 no CPT: qHTS for Inhibitors of human tyrosyl-DNA phosphodiesterase 1 (TDP1): qHTS in cells in absence of CPT. DT40 Tdp1-/- hTDP1 cells, no CPT, ATP luminescence, 48 h. Potency, µM (highest dose often 46.2 µM), without a hit: at the top dose activity change, negative = growth inhibition, most hits filed as inhibitors. 15% of 420,000 active. AID 686978, 2013; also: % is scaled to controls: 0 for no effect and ±100 for the full control effect; nearly all actives have a fitted effect of over 55% in size
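Chicken DT40 Tdp1-/- cells complemented with human TDP1, screened without camptothecin (DMSO vehicle only), 400 cells/well. Compounds pin-transferred, cells incubated at 37 °C for at least 48 hr. Growth read as ATP-dependent luminescence (CellTiter-Glo, 30 min at RT).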
S2 tox: cell viability loss in ATXN counter-screen. S2 cells (HEK-293 line with an ATXN2-luciferase reporter) viability, CellTiter-Fluor protease fluorescence, 24 h. Potency, µM (doses to about 56.7 µM), hits mostly cytotoxic. 0.49% of 400,000 active. AID 651635; also: nearly all actives have a fitted effect of over 40% in size
TGFb inhibitor: inhibitors of TGF-b signaling | HepG2 CAGA-GFP TGF-b/SMAD3 reporter, GFP fluorescence, 18 h; TGF-beta stimulated, 500 pg/mL final | Potency, µM (series often up to 46.1 µM), without a hit: at the top dose activity, negative = inhibition, usual class: inhibitors | 1.2% of 410,000 active | AID 588855; also: % is scaled to controls: 0 for no effect and ±100 for the full control effect; nearly all actives have a fitted effect of over 65% in size
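Cell-based qHTS in HEPG2 carrying a CAGA-GFP Smad reporter; compounds added before 500 pg/mL final TGF-beta, 18 h incubation at 37 degrees C, GFP fluorescence quantified per cell by imaging cytometry.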
HepG2 tox: counter-screen for TGF-b inhibitors: cytotoxicity in HepG2 cells; HepG2 CAGA-GFP viability, ATP luminescence, 18 h; Potency, µM (top dose mostly 46.1 µM), for inactives: at the highest dose activity change, negative = cytotoxicity, usual class: cytotoxic; 0.76% of 410,000 active; AID 588856
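HepG2 CAGA-GFP cells (1000/well, DMEM with 1% FBS) received compound, then TGF-beta at 500 pg/mL final, and were incubated 18 hours at 37 degrees C. Viability was read by CellTiter-Glo luminescence. Media-only wells were set as complete cell-killing and DMSO as no toxicity.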
* = called active by the depositor; i = inactive; ? = inconclusive; · = no result shown. Calls follow the shape of the dose curve; as a rule, active = well fitted curve in the direction sought with a large enough effect; inconclusive = small, poorly fitted or top-dose-only effect, or another doubt; inactive = no such curve, though single readings can be large; an effect the other way counts as inactive or inconclusive. Potency is read from the fitted curve at half-maximal effect.

SMILES | TDP1 cell CPT | ATXN2 expr inh | DT40 TDP1 no CPT | S2 tox | TGFb inhibitor | HepG2 tox
COc1ccc(C(=O)NCCc2cc3ccc(C)c(C)c3[nH]c2=O)cc1OC | ? | -7.0% | ? | i | 1.9% | 3.1%
CC(=O)C(Sc1nn(C)c(=S)s1)C(=O)Nc1ccccc1 (stereo unspecified) | -3.2% | 0.0% | ? | i | 0.6% | -11.9%
O=C(CSc1n[nH]c(=O)n1Cc1ccccc1)Nc1ccc(F)c(F)c1F | 17.6% | -26.6% | ? | i | 4.4% | -4.7%
CC1(C)c2ccccc2-c2nc3ccccc3cc2C1O (stereo unspecified) | ? | 31.1% | ? | i | 0.2% | -0.1%
CSc1ccccc1OCc1cc(C(=O)NC(C)c2cnn(C)c2)no1 (stereo unspecified) | ? | 46.7% | ? | i | -14.4% | -20.0%
O=C1COc2ccc(-c3cc(-c4ccc(F)cc4)c4c(n3)-c3ccccc3OC4)cc2N1 | 6.51µM* | 7.7% | 5.8µM* | i | -24.8% | 0.1%
O=c1c(O)cccc2cc(O)c(O)c(O)c12 | ? | · | 20.6µM* | i | ? | -1.9%
O=C(CSc1ncnc2ccccc12)Nc1cccc(S(=O)(=O)N2CCCC2)c1 | ? | 11.4% | ? | i | -5.4% | -26.3%
COCCCNC(=O)c1ccc(N2CCCC2)c(NS(=O)(=O)c2ccc(C)cc2)c1 | -26.5% | 6.2% | ? | i | -8.6% | 3.6%
CN(c1ccccc1)S(=O)(=O)c1cccc(NC(=O)CCNC(=O)c2ccccc2)c1 | 18.4µM* | ? | 16.4µM* | i | -11.5% | -63.9%
COC(=O)C1=C(C(=O)OC)[C@@H]2N(Cc3ccccc3)c3ccccc3[C@@]23C[C@@H](C(=O)OC)N(C(=O)c2ccc(Br)cc2)C3=N1 | ? | ? | 18.4µM* | ? | 10µM* | -9.9%
O=C(Nc1cc(C(=O)NC2CCOCC2)c2c(c1)ncn2C1CCCC1)c1ccccc1 | 2.1% | · | -14.1% | i | · | ·
O=C(Cn1c2ccccc2c(=O)c2ccccc21)Nc1cccc(F)c1 | 16.4µM* | · | ? | i | 4.3% | 8.2%
COC(=O)c1ccc(OCC(=O)NC2CCCCCCC2)cc1 | ? | 1.3% | 16.4µM* | i | 9.3% | 0.7%
O=C(Cc1ccc(N2CCNC2=O)cc1)N1CCCC(Nc2cccc(F)c2)C1 (stereo unspecified) | 2.91µM* | · | 2.06µM* | ? | ? | -19.8%
COc1cccc(-c2nnc(NC(C)=O)o2)c1 | 0.9% | 5.6% | -4.3% | i | -4.4% | -32.6%
COc1ccc(-c2nc3ccc(NS(=O)(=O)c4ccc(C)cc4)cc3o2)cc1 | ? | ? | 10.3µM* | · | ? | -80.1%
CCOC(=O)c1c(NC(=O)c2cc(-c3ccc(O)cc3)on2)sc(C(C)=O)c1C | 4.61µM* | 2.2% | 5.8µM* | i | 18.9% | 1.7%
CCOC(=O)CN=C/C(C(C)=O)=C(/C)O | 2.5% | -10.3% | 15.7% | i | 2.6% | 0.6%
CCOC(=O)C1=C(C(F)(F)F)Nc2ncnn2C1c1ccc(OC)cc1OC (stereo unspecified) | 10.5% | -6.2% | -32.0% | i | -9.7% | -22.6%
CN1CCSc2ccc(C(=O)Nc3ccc(Cl)cc3)cc21 | 3.6% | 32.3% | -19.9% | i | -3.5% | 8.6%
CN(C)c1ccc(NC(=O)CN2C(=O)CC(c3ccccc3)=Nc3ccccc32)cc1 | 1.7% | -4.9% | -20.8% | i | -1.0% | -19.3%
Cc1ccccc1C(=O)Nc1cccc(OCc2cc(=O)n3cccc(C)c3n2)c1 | ? | · | ? | · | 1.0% | 1.8%
Cc1cc(N/N=C2\CC(C)CC(C)(C)C2)nc2ccccc12 (stereo unspecified) | ? | -30.2% | ? | i | ? | -51.9%
